Data taken from the supplement of paper PMC8728848.
This is one part of a sample in which the strongest signals are shown more often than they occur.

Key:
Assay in all cases: glycan array binding signal (z-score within array); higher = stronger binding
Conditions in all cases: glycan notation: IUPAC condensed, linker removed
[1] = target: Fuc(a1-2)Gal(b1-3)GalNAc(b1-3)Gal
How it was run: (§1)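 Arrays were curated from the Consortium for Functional Glycomics database, 3228 in total, and kept only where the protein sequence was available. Binding is expressed as a within-array Z-score. This score was averaged across arrays of the same protein sequence at different concentrations or buffers and across linkers, and negative values can be read as non-binding.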

[2] = target: Fuc(a1-2)Gal(b1-3)GlcNAc(b1-2)Man(a1-3)[Fuc(a1-2)Gal(b1-3)GlcNAc(b1-2)Man(a1-6)]Man(b1-4)GlcNAc(b1-4)GlcNAc
How it was run: as §1

[3] = target: Fuc(a1-2)Gal(b1-4)GlcNAc(b1-3)[Fuc(a1-2)Gal(b1-4)GlcNAc(b1-6)]GalNAc
How it was run: as §1

[4] = target: Fuc(a1-2)Gal3S(b1-4)GlcNAc
How it was run: as §1

[5] = target: Fuc(a1-2)[Gal(a1-3)]Gal(b1-4)Glc
How it was run: as §1

[6] = target: Fuc(a1-2)[Gal(a1-3)]Gal(b1-4)GlcNAc(b1-2)Man(a1-3)[Fuc(a1-2)[Gal(a1-3)]Gal(b1-4)GlcNAc(b1-2)Man(a1-6)]Man(b1-4)GlcNAc(b1-4)GlcNAc
How it was run: as §1

[7] = target: Fuc(a1-3)[Gal(b1-4)]GlcNAc(b1-4)Gal(b1-4)[Fuc(a1-3)]GlcNAc(b1-4)Gal(b1-4)[Fuc(a1-3)]GlcNAc
How it was run: as §1

[8] = target: Fuc(a1-3)[Gal3S(b1-4)]GlcNAc6S
How it was run: as §1

[9] = target: Fuc(a1-3)[GalNAc(b1-4)]GlcNAc
How it was run: as §1

[10] = target: Gal(a1-3)Fuc(a1-2)Gal(b1-4)GlcNAc(b1-3)[Gal(a1-3)Fuc(a1-2)Gal(b1-4)GlcNAc(b1-6)]GalNAc
How it was run: as §1

[11] = target: Gal(a1-3)[Gal(a1-4)]Gal(b1-4)GlcNAc
How it was run: as §1

[12] = target: Gal(b1-3)GalNAc(a1-3)[Fuc(a1-2)]Gal(b1-4)Glc
How it was run: as §1

[13] = target: Gal(b1-3)[Fuc(a1-4)]GlcNAc(b1-3)Gal(b1-3)[Fuc(a1-4)]GlcNAc
How it was run: as §1

[14] = target: Gal(b1-4)GalNAc(b1-3)[Fuc(a1-2)]Gal(b1-4)GlcNAc
How it was run: as §1

[15] = target: Gal(b1-4)GlcNAc(b1-2)Man(a1-3)[Gal(b1-4)GlcNAc(b1-2)Man(a1-6)]Man(b1-4)GlcNAc(b1-4)GlcNAc
How it was run: as §1

[16] = target: Gal(b1-4)GlcNAc(b1-2)Man(a1-3)[Gal(b1-4)GlcNAc(b1-2)Man(a1-6)][GlcNAc(b1-4)]Man(b1-4)GlcNAc(b1-4)[Fuc(a1-6)]GlcNAc
How it was run: as §1

[17] = target: Gal(b1-4)GlcNAc(b1-2)[Gal(b1-4)GlcNAc(b1-6)]Man(a1-6)[GlcNAc(b1-4)][Gal(b1-4)GlcNAc(b1-2)[Gal(b1-4)GlcNAc(b1-4)]Man(a1-3)]Man(b1-4)GlcNAc(b1-4)[Fuc(a1-6)]GlcNAc
How it was run: as §1

[18] = target: Gal(b1-4)GlcNAc(b1-3)Gal(b1-3)GlcNAc
How it was run: as §1

[19] = target: Gal(b1-4)GlcNAc(b1-3)Gal(b1-4)Glc
How it was run: as §1

Gal3S(b1-4)Glc = target: Gal3S(b1-4)Glc
How it was run: as §1

[20] = target: Gal3S(b1-4)[Fuc(a1-3)]Glc6S
How it was run: as §1

Gal4S6S(b1-4)GlcNAc = target: Gal4S6S(b1-4)GlcNAc
How it was run: as §1

Gal6S(b1-4)Glc6S = target: Gal6S(b1-4)Glc6S
How it was run: as §1

GalNAc(b1-3)GlcNAc = target: GalNAc(b1-3)GlcNAc
How it was run: as §1

GalNAc(b1-4)GlcNAc = target: GalNAc(b1-4)GlcNAc
How it was run: as §1

[21] = target: GalNAc(b1-4)GlcNAc(b1-3)GalNAc(b1-4)GlcNAc
How it was run: as §1

GalNAc6S(b1-4)GlcNAc = target: GalNAc6S(b1-4)GlcNAc
How it was run: as §1

[22] = target: Glc(a1-4)Glc(a1-4)Glc(a1-4)Glc
How it was run: as §1

[23] = target: GlcNAc(a1-4)Gal(b1-4)GlcNAc
How it was run: as §1

[24] = target: GlcNAc(a1-4)Gal(b1-4)GlcNAc(b1-3)Gal(b1-4)GlcNAc
How it was run: as §1

B1: Blon2355mut (Bifidobacterium longum) (protein)
chain: MVQEPTLEWHVIPEPTNVEPLVGTCSLPLSGTVVEQRGADDAEAVFARQLVDDIKRVCGGRWQVASGEVQREVTLRTSPSLDDWSYVLEVSPDGVVITGSGFEGVRDGVQTLRQIIRQIGLTIPCMVIRDRPAFSTRGYYLDVTRGRVPSMAWLKSWVDRLCFYKYNQFQLYIEHTFQFNGLSEVWRGADPLTSSDILELDSYCAARGIELVPSVSTFGHHYTALRTRQLRDLGEFPEDADRPFSLIERMTHHTLNITDERSYEFSTSLIDELMPLFRSRKFNICANETFDLGKGRSKQESAKRGVGAMYADFVERLCRHVDDRGHDVMVWADVALEHPEIIDTLPKNITWLNWQYEPNVDDGTTAALADAGATQMVCPAVWCWNALIPRIDDAWNNITRMARHGRAHDVSGMLVTDWGDFGHVNDPRMSVPGMIFGAQQSWNPDAELSEVDMLSRISTIEYGDHTGSVVGALRGASAKGGFSWSDLVTYLELDDGRGGCNTEIVRVMGCLEAYRNDLPQSGQARLADARVSMLRTLRDSILAGRELNGKLDDAAKDITQLLRVAGDPSSAAVWSLAIDGQRLLNRVGLALLAAHGVVRQDEAGIDAAKLADELECWTEQYSRLWHEVSRQSELARIQHVVWRAADVLRSI
glycan array binding signal (z-score) [1]: 4.04 | glycan array binding signal (z-score) [2]: 2.69 | glycan array binding signal (z-score) [3]: -0.88 | glycan array binding signal (z-score) [4]: -0.915 | glycan array binding signal (z-score) [5]: -0.428 | glycan array binding signal (z-score) [6]: -0.395 | glycan array binding signal (z-score) [7]: -0.166 | glycan array binding signal (z-score) [8]: 0.088 | glycan array binding signal (z-score) [9]: 3.72 | glycan array binding signal (z-score) [10]: -1.04 | glycan array binding signal (z-score) [11]: 3.31 | glycan array binding signal (z-score) [12]: -1.53 | glycan array binding signal (z-score) [13]: -1.02 | glycan array binding signal (z-score) [14]: 0.202 | glycan array binding signal (z-score) [15]: -0.374 | glycan array binding signal (z-score) [16]: -0.951 | glycan array binding signal (z-score) [17]: -0.768 | glycan array binding signal (z-score) [18]: -1.26 | glycan array binding signal (z-score) [19]: 1.06 | glycan array binding signal (z-score) (Gal3S(b1-4)Glc): 2.74 | glycan array binding signal (z-score) [20]: 3.52 | glycan array binding signal (z-score) (Gal4S6S(b1-4)GlcNAc): 0.175 | glycan array binding signal (z-score) (Gal6S(b1-4)Glc6S): 1.48 | glycan array binding signal (z-score) (GalNAc(b1-3)GlcNAc): 0.179 | glycan array binding signal (z-score) (GalNAc(b1-4)GlcNAc): 3.04 | glycan array binding signal (z-score) [21]: 0.796 | glycan array binding signal (z-score) (GalNAc6S(b1-4)GlcNAc): -0.569 | glycan array binding signal (z-score) [22]: 2.06 | glycan array binding signal (z-score) [23]: -0.637 | glycan array binding signal (z-score) [24]: -0.378
